In PubChem BioAssay AID504727 (Broad Institute, 2011):
A number with no mark means an inactive call. Activity calls are given as the source filed them.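 How the source made its calls: active means fitted half-maximal concentration AC50 at or below ten times the highest valid tested dose, with signal falling as DNA is displaced (actives reach about 34 µM in these data); inconclusive means flat fit at moderate signal loss, or poor fit quality; inactive means the rest, including signal rising instead of falling.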

Experiment: acridine orange-DNA binding displacement – biochemical, fluorescence polarization, cherry-picked samples, set 2, artefact control for KSHV LANA DNA-binding inhibitor project, dose response (AID 504727);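 on activity change, negative = DNA displacement: 0% = median of neutral control wells and -100% = mitoxantrone positive control wells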
Settings: series mostly up to 35 µM; activity change, negative = DNA displacement: at the top concentration

| Compound | AC50 | activity change, negative = DNA displacement [%] |
| --- | --- | --- |
| Oc1ccc2ccc3cccc[n+]3c2c1 | 1.42 µM (active) | – |
| CCOC(=O)c1ccc[n+](CC(=O)c2ccc(OC)cc2)c1 | – | -0.822 |
| COc1cccc(NC(=O)CN(C)CC(=O)NCc2ccco2)c1 | – | 4.77 |
| NNC(=O)C1C(O)CCC2CN3CCc4c([nH]c5ccccc45)C3CC21 (stereo not drawn) | – | 1.86 |
| CCOC(=O)C1=C(COC(=O)c2ccc([N+](=O)[O-])s2)NC(=O)NC1C (stereo not drawn) | – | -1.59 |
| COc1cccc(OCCNc2ccc([N+](=O)[O-])cn2)c1 | – | 6.5 |
| NC(=O)c1ccc(NC(=O)C2COc3ccccc3O2)cc1 (stereo not drawn) | – | 4.29 |
| CCOC(=O)C1CCCN(C(=O)C2c3ccccc3Oc3ccccc32)C1 (stereo not drawn) | – | -14.3 |
| CCCCCn1nc(-c2ccccc2)c2nc3ccccc3nc21 | > 35 µM | – |
| O=C(O)C1C2C=CC(CC2)C1C(=O)O (stereo not drawn) | – | 0.584 |
| CC(C)C(C(=O)O)N1C(=O)/C(=C/C=C/c2ccco2)SC1=S (stereo not drawn) | – | 10.2 |
| CCN(CC)CCCC(C)n1c2nc(=O)[nH]c(=O)c-2nc2cc(Cl)ccc21 (stereo not drawn) | 0.316 µM (active) | – |
| Cc1cnc(NC(=O)Cc2c[nH]c3ccccc23)s1 | – | 0.01 |
| O=C(NCc1cccnc1)C(=O)C1C(=O)Nc2ccccc21 (stereo not drawn) | – | 2.18 |
| CCOc1ccc(S(=O)(=O)N(C)c2ccc(OCC(=O)NC3=NCCS3)cc2)cc1 | – | -1.93 |
| COc1cccc2c1C(=O)c1c(O)c3c(c(O)c1C2=O)C[C@@](O)(C(C)=O)C[C@@H]3O[C@H]1C[C@H](N)[C@H](O)[C@H](C)O1 | 1.89 µM (active) | – |
| CC(=O)N(C(C)=O)N1C(=O)c2cccc3c(N4CCOCC4)ccc(c23)C1=O | – | 10.5 |
| CC(=O)c1ccc2c(c1)C1C=CCC1C(C(=O)O)N2 (stereo not drawn) | – | 5.9 |
| CC(C)CN(C(=O)CSc1nncn1C)C1CCS(=O)(=O)C1 (stereo not drawn) | – | 3.35 |

| Compound | AC50 | activity change, negative = DNA displacement [%] |
| --- | --- | --- |
| O=C(O)COc1ccc2c(c1)O/C(=C\c1ccco1)C2=O | – | 3.11 |
| O=C(C1CCCO1)N1CCN(c2ncccn2)CC1 (stereo not drawn) | – | 4.25 |
| C=CCN1C(=O)/C(=c2\sc3nc(=O)c(Cc4ccccc4Cl)nn3c2=O)c2ccccc21 | – | 7.68 |
| Clc1ccc(C2=CC(c3ccco3)n3ncnc3N2)cc1 (stereo not drawn) | – | -14.4 |
| COC(=O)c1c(C)oc2ccc(N(C(C)=O)S(=O)(=O)c3ccccc3)cc12 | – | 4.4 |
| CCNc1ccc2noc3c2c1C(=O)c1ccccc1-3 | 0.935 µM (active) | – |
| O=C(Cn1c2ccccc2c2nc3n(c(=O)c21)CCS3)Nc1ccccc1C(F)(F)F | – | 20.6 |
| COc1ccc(NS(=O)(=O)c2ccc3c(c2)[C@H]2C=CC[C@H]2[C@@H](c2ccc(C(=O)O)cc2)N3)cc1 | – | 5.91 |
| CCN1/C(=C2/SC(=S)N(NC(C)=O)C2=O)Sc2ccc(OC)cc21 | 18.8 µM (active) | – |
| C=CC1=C(C(=O)O)N2C(=O)[C@@H](NC(=O)/C(=N/OCC(=O)O)c3csc(N)n3)[C@H]2SC1 | – | -1.81 |
| COc1ccc(NC(=O)CO/N=C2/CCCc3nonc32)c(OC)c1 | – | -0.363 |
| Cc1cccc(COc2ccc(/C=N/NC(=O)c3nnn(-c4nonc4N)c3COc3ccc(F)cc3)cc2)c1 | – | -3.72 |
| Cc1ccc(NC(=O)c2ccc(Cl)c(S(=O)(=O)N3CCc4ccccc43)c2)nc1 | – | 5.37 |
| COC(=O)c1ccc(Oc2nc(Nc3ccc(F)cc3)nc(N3CCCC3)n2)cc1 | – | 3.15 |
| CCOC(=O)c1sc(NC(=O)CSC(=S)N2CCN(C)CC2)nc1C | – | 2.26 |
| CC(C)N(C(=S)Nc1cccnc1)c1ccccc1 | – | 1.38 |
| O=C(O)c1ccc2c(c1)C(=O)/C(=C\c1ccco1)C2=O | – | 2.7 |
| CC(Sc1nc(-c2ccco2)nc2c1c(=O)n(C)c(=O)n2C)C(=O)O (stereo not drawn) | – | -10.9 |
| COc1cccc(NC(=O)CN(C)C(=O)c2cc3ccccc3cc2OC)c1 | – | 4.45 |
